# pS6 MEF inh: inhibitors of mTORC1 signaling in Tsc2-/- p53-/- MEF cells; Tsc2-/- p53-/- MEF, phospho-rpS6 immunofluorescence/PI, 24 h; Potency, µM (highest dose often 38.3 µM), most hits filed as inhibitors; 0.78% of 44,000 active; also: nearly all actives have a fitted effect of over 50% in size
#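 Readout is phospho-S6 Alexa 488 signal normalized to PI per well, reported as % active cells with thresholds set from rapamycin (7.5 nM) and DMSO controls. Cells: Tsc2-/-, p53-/- MEFs, 24 hrs compound at 37 C; PI cell number serves as viability.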
# S16 viability: toxic to S16 Pmp22-F2sN Schwann cells | S16 Pmp22-F2sN Schwann cells viability, CellTiter-Glo, 24 h | Potency, µM (doses to about 57.5 µM), usual class: cytotoxic | 0.48% of 43,000 active; also: nearly all actives have a fitted effect of over 65% in size
#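 Luminescence from CellTiter-Glo, read by CCD camera after a 15 min room-temperature incubation, served as the viability signal. Reporter Schwann cells (S16 Pmp22-F2sN) had been treated with pin-transferred compounds for 24 h at 37C.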
# OvCa metastasis: ovarian cancer metastasis inhibition, 3D TME model | SKOV3ip1-GFP adhesion/invasion on 3D omental model, fluorescence | Potency, µM (top dose mostly 45.8 µM), most hits filed as inhibitors | 0.1% of 46,000 active | AID 1963576; also: nearly all actives have a fitted effect of over 65% in size
#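 Primary human omental fibroblast/mesothelial 3D culture pre-formed 48 h. SKOV3ip1-GFP cells added with compounds (0.36-46 umol/L), incubated 2 h RT/16 h 37 C, fixed; GFP cells quantified at 488/509 nm.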
# HTT-AS promoter: HTT-AS promoter activation; HEK293 HTT-AS promoter firefly luciferase reporter, 24 h; response scale: percent change from vehicle, -100% = no light; Potency, µM (highest dose often 57.5 µM), most hits filed as activators; 0.24% of 48,000 active; also: nearly all actives have a fitted effect of over 55% in size
#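 Firefly luciferase readout (Dual-Glo, 10 min RT) after 24 h, 37 °C compound exposure (final up to 57.5 uM) of HEK293 reporter cells cultured 24 h beforehand; PTC124 at 50 uM final as control inhibitor; activity scaled vehicle 0%, zero RLU -100%.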
# HTT promoter inh: HTT promoter inhibition. HEK293 HTT promoter firefly luciferase reporter, 24 h. Potency, µM (doses to about 57.5 µM), most hits filed as inhibitors. 0.93% of 48,000 active. AID 1508623; also: nearly all actives have a fitted effect of over 50% in size
#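 Quantitative HTS used concentration series of up to 57.5 uM final on HEK293 luciferase reporter cells, 24 h at 37 degrees C. Readout was Dual-Glo firefly luminescence.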
# PMP22 txn prim: modulates PMP22 transcription in S16 Schwann cells; S16 Pmp22-F2sN Schwann cells (luciferase reporters placed in the Pmp22 gene), FLuc/NLuc coincidence luminescence, 24 h; Potency, µM (highest dose often 57.5 µM), actives largely listed as inhibitors; 2% of 43,000 active; active = clear falling dose curves in both reporters; inconclusive = both reporters move, but less clearly or upward; inactive = either reporter flat; the % is the NLuc reporter signal
#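 S16 Schwann cells carrying FLuc/NLuc coincidence reporter in the Pmp22 3' UTR treated with compound 24 h at 37C; FLuc then NLuc luminescence read sequentially by dual-luciferase reagents.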
# A number is an active result; - = inactive; ? = inconclusive; . = no result shown; ! = a repeat was not active. A selection: hits, their analogues and other compounds. The true share with any hit is near 3.6%. Unless noted, calls follow the shape of the dose curve; as a rule, active = well fitted curve in the direction sought with a large enough effect; inconclusive = small, poorly fitted or top-dose-only effect, or another doubt; inactive = no such curve, though single readings can be large; an effect the other way counts as inactive or inconclusive.
SMILES,pS6 MEF inh,S16 viability,OvCa metastasis,HTT-AS promoter,HTT promoter inh,PMP22 txn prim
CC(C=CC=C(C)C=CC1=C(C)CCCC1(C)C)=CC=CC=C(C)C=CC=C(C)C=CC1=C(C)CCCC1(C)C,.,.,-,-,-,.
CCN1C[C@H](C)n2c(c(O)c3c(=O)n(Cc4ccc(F)c(Cl)c4)nc(C(=O)NC)c32)C1=O,.,.,-,-,-,.
O=c1cc(-c2ccccc2)oc2cc(O)cc(O)c12,.,.,-,24µM,-,.
CC1C(=O)N2CCCc3cc(S(=O)(=O)Nc4ccc(Br)cc4F)cc1c32 (centres undefined),13µM,-,-,-,-,-
CN(C)c1ccc(Nc2nc3ccccc3n3nnnc23)cc1,-,?,-,-,-,14µM
COc1ccc2c(c1)Cc1sc(NC(=O)c3cccc(Br)c3)nc1-2,-,-,-,-,-,-
CCOc1ccc(-c2nc(CSCC(=O)NCCc3ccc(OCC)c(OCC)c3)c(C)o2)cc1,-,-,-,-,14.1µM,?
O=C(c1ccco1)N1CCN(C(=O)c2cnn(-c3cccc(F)c3)c2C2CCNCC2)CC1,-,-,-,-,-,-
Cc1ccc(S(=O)(=O)C(CNC(=O)c2ccc(F)c(F)c2)c2ccco2)cc1 (centres undefined),-,?,-,-,-,-
CCOC(=O)COc1ccc(/C=C(\C#N)c2nc3ccc(C)cc3[nH]2)cc1OC,-,8.91µM,-,-,-,8.91µM
COc1cccc2cc(C(=O)Nc3ccc(CC(=O)O)cc3)c(=O)oc12,-,-,-,-,0.28µM,-
O=C(CCS(=O)(=O)c1nc(-c2cccs2)cc(C(F)(F)F)n1)Nc1cccc(O)c1,13µM,?,?,-,?,?
C[C@H](NCc1ccc2c(c1)nc(NC(=O)c1ccc(-c3cn[nH]c3)s1)n2CCc1ccccc1)C(C)(C)C,.,.,18.7µM,-,?,.
COc1ccc2oc(=O)c(-c3nc4ccc(C)cc4[nH]3)cc2c1,-,-,-,-,-,?
CCc1ccc(C(=O)Nc2cc(CN3CCN(C)CC3)cc(C(F)(F)F)c2)cc1C#Cc1cnc2ccnn2c1,.,.,-,-,-,.
CCOc1ccc(NC(=O)c2sc3nc4c(cc3c2N)CCCCCC4)cc1,21µM,-,-,-,?,?
CCCCN(CC)CCNC(=O)C1CCN(c2nnc(C)c3c(C)n(-c4ccc(C)cc4)nc23)CC1,15µM,?,?,-,-,?
Nc1c(C(=O)Nc2ccc(C(=O)O)cc2)sc2nc3c(cc12)CCCC3,-,-,-,-,?,-
COc1ccccc1-c1cc2nc(C)c(CCC(=O)NCc3cccc(Cl)c3)c(C)n2n1,-,-,-,-,13µM,?
Cn1c(NCc2ccccc2F)nc2ccccc21,-,-,-,5.01µM,-,-
COc1ccc(N(Cc2ccccc2)C(=O)c2nc(SC)ncc2Cl)cc1,-,?,-,-,20µM,?
CCOc1ccccc1-c1noc(CSc2nnc(-c3ccccc3)n2-c2cccc(C)c2)n1,-,-,-,-,?,?
O=C(c1ccc(Nc2nc3ccccc3n3nnnc23)cc1)N1CCN(c2ccc(F)cc2)CC1,-,?,-,-,-,4µM
CCCCOc1cccc(NC(=O)c2cccc(C(=O)Nc3cccc(OCCCC)c3)c2)c1,7.4µM,-,-,-,-,-
Cc1cc(NCc2ccccc2Cl)n2cnnc2n1,-,-,-,-,17.8µM,?
SMILES,pS6 MEF inh,S16 viability,OvCa metastasis,HTT-AS promoter,HTT promoter inh,PMP22 txn prim
CCCOCc1cc(CN2CCN(c3cccc(Cl)c3)CC2)c(O)c2ncccc12,?,?,?,-,8.91µM,?
O=C(COc1ccc(F)cc1)Nc1ccc(Cl)c(-c2nc3ccccc3[nH]2)c1,-,-,-,-,-,-
CCS(=O)(=O)c1ncc(Cl)c(C(=O)Nc2c(C(=O)Nc3cccc(C)c3)oc3ccccc23)n1,?,2.2µM,-,-,-,3.2µM
Cc1ccc(CN2c3ccccc3-c3nc(SCC(=O)Nc4c(C)cc(C)cc4C)ncc3S2(=O)=O)cc1,-,28.2µM,-,-,-,?
Cc1ccc(CN(Cc2ccco2)C(=O)COc2ccc(C)c(C)c2)cc1,-,-,-,-,-,-
COc1ccc(S(=O)(=O)NCC(c2ccco2)S(=O)(=O)c2cccs2)cc1C (centres undefined),-,22µM,-,-,?,?
CCCCn1c(=O)c2oc3ccccc3c2n(CC(=O)Nc2cccc(Cl)c2)c1=O,-,-,-,-,-,-
O=C(c1cc(O)c(O)c(O)c1)c1ccc(O)c(O)c1O,.,.,.,-,-,.
O=C(O)CCc1nc2ccccc2[nH]1,.,.,.,-,-,.
CCCCc1ccc(NS(=O)(=O)c2ccc(C)c(C(=O)N3CCN(c4cccc(C)c4C)CC3)c2)cc1,.,.,-,-,-,.
CCOc1ccc(NC(=O)Cc2ccc(NC(=O)N3CCCCc4ccccc43)cc2)cc1,-,14µM,-,-,-,-
Cc1cc(C)cc(NC(=O)c2cnn(-c3ccc(C)c(C)c3)c2C2CCNCC2)c1,7.4µM,?,-,-,-,?
CN(C(=O)c1cc2c(=O)n3ccccc3nc2n1C)c1ccccc1,-,-,-,5.6µM,-,-
CCS(=O)(=O)c1ncc(Cl)c(C(=O)NCc2ccc(OC)cc2)n1,3.7µM,2.8µM,?,-,?,6.5µM
O=c1ccn([C@@H]2O[C@H](CO)[C@H](O)[C@@H]2F)c(=O)[nH]1,.,.,-,-,?,.
COc1ccc(-c2nc3ccccc3s2)cc1NC(=O)c1cccc([N+](=O)[O-])c1C,-,-,-,2µM,-,?
Cc1cccc(NC(=O)c2nc(S(C)(=O)=O)ncc2Cl)c1,3.3µM,5µM,?,-,?,2.4µM
CC(C)(CC(=O)NCc1ccc(Cl)cc1Cl)CC1=NS(=O)(=O)c2ccccc2N1,-,?,-,-,20µM,?
CCC1=Nc2cc(C(=O)NC3CCCC3)ccc2Sc2ccc(Cl)cc21,?,?,-,-,?,8.43µM
Cc1cc(Nc2cccc(C(F)(F)F)c2)ncn1,-,-,-,-,-,-
Cc1ccc(CCNC(=O)c2ccc3nc(N4CCC(C)CC4)sc3c2)cc1,-,-,-,-,0.35µM,-
CCOC(=O)[C@@H](N)Cc1ccc(-c2cc(O[C@H](c3ccc(Cl)cc3-n3ccc(C)n3)C(F)(F)F)nc(N)n2)cc1,.,.,-,-,-,.
NC1=N[C@@]2(c3cc(NC(=O)c4ccc(F)cn4)ccc3F)COC[C@@H]2CS1,.,.,-,-,-,.
O=C(CSc1nncn2c1cc1occc12)Nc1ccc(F)c(Cl)c1,-,-,-,-,-,-
